# Tests used:
# Test in all cases: PBM binding z-score (relative to random genomic background probes); higher = stronger binding; sequences stand for … in GC…GCGATTGACAGCGTAGAATGAAGG
# [1] = test system: FXR:RXRa (NR concentration 270 nM, RXRa partner concentration 90 nM)
# Outline: (§1)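 Ligand-free nuclear receptor dimers were bound for 1 h to custom Agilent 4×180K protein-binding microarrays. Detection used antibodies against each partner (one per run). Binding z-scores rest on regression-normalized fluorescence, with random background probes as the reference.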
# [2] = test system: LXRa:RXRa (NR concentration 270 nM, RXRa partner concentration 90 nM)
# Outline: as §1
# [3] = test system: LXRa homodimer (NR concentration 270 nM)
# Outline: as §1
# [4] = test system: LXRb:RXRa (NR concentration 270 nM, RXRa partner concentration 90 nM)
# Outline: as §1
# [5] = test system: LXRb homodimer (NR concentration 270 nM)
# Outline: as §1
# [6] = test system: PPARa:RXRa (NR concentration 270 nM, RXRa partner concentration 90 nM)
# Outline: as §1
# [7] = test system: PPARg:RXRa (NR concentration 180 nM, RXRa partner concentration 90 nM)
# Outline: as §1
# [8] = test system: PPARg:RXRa 270nM:90nM, anti-RXR (NR concentration 270 nM, RXRa partner concentration 90 nM)
# Outline: as §1
# [9] = test system: PPARg:RXRa 30nM:10nM, anti-RXR (NR concentration 30 nM, RXRa partner concentration 10 nM)
# Outline: as §1
# [10] = test system: PPARg:RXRa 90nM:30nM, anti-RXR (NR concentration 90 nM, RXRa partner concentration 30 nM)
# Outline: as §1
Sequence,PBM binding z-score [1],PBM binding z-score [2],PBM binding z-score [3],PBM binding z-score [4],PBM binding z-score [5],PBM binding z-score [6],PBM binding z-score [7],PBM binding z-score [8],PBM binding z-score [9],PBM binding z-score [10]
TCTGGTAGATCAACAGGAGGTTAAGAAAGATCGA,0.3,1.04,0.187,0.782,-0.582,1.24,-0.00962,1.19,2.17,1.82
ATCGAAAGGTCGAGGTCAGTATAGAGAAAGGGAA,5.77,4.62,1.15,4.12,1.14,5.3,4.76,5.12,2.04,4.08
CGTCCACGGTCAAAGGTCAGTGAAGAGATGACGG,5.45,4.83,1.87,3.7,-0.0177,5.49,7.71,7.46,5.82,7.93
GCTAATAGTTGAAAGGGCAACCGAATGATTCTCG,0.971,1.16,-0.065,1.09,-0.087,2.85,3.03,4.2,2.1,3.9
CGAACTAGGTCATTGACAGGACGGTGAATAGTAA,4.57,2.37,0.115,1.47,-0.0948,4.67,7.41,6.31,3.36,5.61
CAGCCTAGGTCAGGGCGAGTATAGGAGGAACGTT,1.8,0.876,-0.437,0.505,-1.08,2.07,1.03,1.29,0.157,0.783
CGAACTAGGTCAGATCAGGACAGTGAAGGATGAT,2.96,0.93,-0.182,0.466,-0.387,3.07,5.57,4.64,1.82,3.82
CAAACTAGGTCAAGGTCGAAGTCGGTTTGTGCCA,4.68,3.03,0.706,2.37,-0.00931,5.05,8.77,7.1,5.52,7.19
CCTACTGGGCGAAAGGTCATTGATTCCAATGCTC,4.47,4.72,3.02,4.35,0.417,5.92,11,9.6,9.1,11.6
AGTCAAAGTTCAGGACGAGGTAACGTACAGCACG,4.02,3.94,1.42,1.7,0.128,3.3,4.64,4.76,2.19,3.73
ATCCCTAGGTAAAGATAGTTCAGTGAATGCAAAT,0.139,4.49,0.337,0.881,0.0793,0.459,0.486,-0.104,-0.14,-0.302
AGAACGAGGGCGATGAGTTGATAGCACGGGTGGC,-0.358,-0.46,-0.764,-0.815,-0.754,-0.167,0.665,-0.212,-0.297,-0.297
TCTTGTAGTTCAAGCAGGTTAAGAAAGCCTGAGT,1.59,1.72,0.316,1.5,-0.0715,2.02,-0.535,1.65,2.53,1.94
GCTCGGAGGACAATGTCAGAGCTTTGTCCGTAGA,-0.623,-0.613,-0.612,-0.519,-0.999,-0.586,-0.765,-0.898,-1.25,-1.01
AGAGTGAGGTTAAGATCAGGGAAACAGAATACAT,2.54,2.17,0.665,2.44,1.09,3.15,1.43,2.13,0.952,1.36
CCTTACGGGTCACTCCGGGTTATAGCATCGGAGT,5.38,6.79,0.448,4.31,0.169,4.62,3.58,4.18,1.34,3.26
CCTACTGGGCCAAGGTCATTGATCAGTCAAAGCA,2.95,3.12,1.06,2.74,-0.497,4.1,4.15,4.44,1.5,3.81
ACTCGGAGCACAAAGGTCAGAGCTACGCCAGTGA,3.44,3.72,1.25,3.11,0.00562,4.38,5.58,6.38,4.55,6.24
TAGCTTAGGTCATGGGCCAGTATACCACGCGAAC,4.7,3.6,0.14,2.77,0.0949,4.23,2.88,3.21,0.853,2.08
TCTATTAGTTTATTAGGGCAACCGAAACAGCGGA,1.14,0.997,1.69,1.25,2.21,2.4,1.56,3.07,3.87,3.33
TCTAGTTGGTCAAAGGTCACACCCTCGAAATGCG,5.49,5.27,4.32,5.41,1.92,6.69,11.6,10.1,10.3,12.2
GGTGCTAGGTCAGGTTGGTCAGCTAACGGGTACG,1.56,1.33,0.61,1.09,0.134,1.71,1,1.8,0.315,1.35
TAGCCTAGGTCATGCGGGCCAGTACAGTGTCGGC,4.21,2.99,0.179,1.48,-0.174,3.65,2.42,2.56,0.126,1.61
CCTGCTAGATCAATGGTCAGCTAAAGCAGCTCGC,-0.932,-0.902,-0.811,-0.945,-0.566,-0.697,-0.182,0.115,-0.8,-0.292
CATACAGGGTCAGCTAGCCCAGAGTAGGGACGGC,4.68,3.03,-0.244,2.21,0.0889,4.36,3.35,2.84,0.528,1.8

Sequence,PBM binding z-score [1],PBM binding z-score [2],PBM binding z-score [3],PBM binding z-score [4],PBM binding z-score [5],PBM binding z-score [6],PBM binding z-score [7],PBM binding z-score [8],PBM binding z-score [9],PBM binding z-score [10]
AGTCAAAGTTCACTAGGTAACATAAGATTCAGCT,4.79,5.28,3.12,3.27,1.4,4.86,7.49,6.62,3.82,5.79
GCTCGGCGGACAAGGTCAGAGCTTTGTCCGTAGA,1.19,1.42,-0.598,0.784,-1.28,2.03,-0.519,0.435,-0.807,-0.297
AGAACGAGGACAATGAGTTGATAGCACGGGTGGC,-0.125,-0.562,-0.33,-0.706,-0.434,-0.365,1.06,-0.0649,-0.0875,-0.147
CCTACTAGGCCAAGGTCATTGATCAGTCAAAGCA,3.42,3.71,2.03,3.21,0.097,4.66,4.96,4.59,2.19,4.42
AGAATGAGGTTATGAAGATCAGGGAATTGCGGTC,1.75,1.53,0.162,1.04,-0.127,2.86,1.68,2.1,1.05,1.61
CTCGAAAGGTCGGTTAAGGTGAGTATACGGATAA,3.06,2.1,0.202,1.84,0.111,3.04,0.591,1.48,0.313,0.943
ATCGAAAGATCGAGGTGAGTATAGAGAAAGGGAA,0.0424,0.111,-0.321,-0.262,-0.23,0.469,0.553,0.362,0.533,0.418
TCTAGTTGGACAAAGGTCACACACTCGAAATGCG,5.55,5.75,3.58,5.38,1.83,6.21,9.82,8.72,9.32,9.4
CCTAGCAGGCCAGGGTCACTCGAGCATTTCGCTT,2.22,1.62,-0.424,1.78,-0.991,2.98,0.557,1.6,-0.327,0.652
CCTACCGGGCCAAGGTCATTGATCAGTCAAAGCA,3.14,3.01,1.23,2.66,-0.522,3.66,1.86,2.48,0.154,1.76
AGAATGAGGTTCCCAAAGATCAGGGAAACGCTTG,-0.395,-0.315,-0.36,-0.576,-0.694,0.11,0.423,0.0468,0.142,0.0809
ATATGTAGGTTGGCTGGGGTCATTCAGACTAGGC,4.06,3.56,2.01,4.28,2.04,4.46,2.66,3.18,0.972,1.89
CCGACTGAGGCAGAAAGGTTACCATACCATCCGG,0.495,0.563,0.0475,0.877,-0.972,1.82,1.05,1.42,0.27,0.899
CCTCGGAGGACGGAAGGTCAGAGCTGTCCGCTTT,1.07,1.43,-0.129,0.901,-1.26,1.57,-0.636,0.361,-0.964,-0.314
AGCTCTAGGTAACAAGTTCAGTGAAAGAGAGGAC,0.5,0.614,0.194,0.684,0.134,1.53,1.33,1.92,0.448,1.34
CATACAGGGTCAGTTAGGCCAGAGTAGGGACGGC,3.37,2.29,-0.0109,1.79,0.655,3.36,2.24,1.92,0.738,1.41
TTATATAGGTAAAAGGTGAAAGTCGGTGTGGTAA,2.14,1.87,0.372,2.02,-0.0123,6.3,10.6,9.28,9.36,10.3
CCTAGTTGTTCAAGGTCACACACGCTATAGGTAC,4.9,4.93,4.85,4.17,1.95,4.26,2.64,3.12,1.55,2.55
TCAGACAGATGAAGGTAACTCAGGTACGCAGTCG,0.719,0.98,-0.272,0.763,-0.545,0.832,0.832,2.06,4.27,3.3
TGTAGCAGGCCAGAGGGTCACTCAAGAGGTACGG,0.921,0.677,-0.568,0.665,-1.21,2.15,1.51,2.46,0.493,1.83
CGAACGAGGGCATGCGTTGATAGCAAATGCCGAT,0.569,0.207,-0.45,0.0933,-0.834,1.12,0.923,0.579,-0.693,0.0948
GGAACGAGGGCAAAGTTGATAACATCTGTCGACG,1.57,1.1,-0.134,1.12,-0.18,4.13,7.22,7.08,6.1,7.67
CATACTGGGCCAAGGTCATTGATCAGTCAAAGCA,3.54,3.16,1.14,3.19,0.044,4.12,4.1,4.28,2.31,3.8
TCTATTAGTTGATTAGCGCAACCGAAACAGCGGA,0.828,0.894,0.314,0.663,0.632,0.774,0.0474,2.11,3.89,2.97

# — the supplement of paper PMC6555819
